What all share (test): NCI-60 one-dose screen, 48 h (100 = growth as untreated, 0 = no growth, -100 = all killed)
Conditions in all cases: 10 µM unless noted

The test system of assay [1] is MOLT-4 leukemia.
In assay [2] the test system is SR leukemia.
The test system of assay [3] is RPMI-8226 leukemia.
Assay [4] has as its system OVCAR-8 ovarian.
The subject of assay [5] is OVCAR-5 ovarian.
Assay [6] has as its system OVCAR-4 ovarian.
The test system of assay [7] is SK-OV-3 ovarian.
Assay [8] deals with IGROV1 ovarian.
The subject of assay [9] is OVCAR-3 ovarian.
The test system of assay [10] is HS 578T breast.
Assay [11] has as its system NCI/ADR-RES ovarian.
In assay [12] the test system is T-47D breast.
In assay [13] the test system is BT-549 breast.
In assay [14] the test system is MDA-MB-435 melanoma.
In assay [15] the test system is SW-620 colon.
For assay [16], the system named is MCF7 breast.
Assay [17] relates to HCT-116 colon.
The subject of assay [18] is HCC-2998 colon.
The test system of assay [19] is KM12 colon.

“And” between values parts separate entries of the source, which are not always exact repeats. Equal entries are not always repeated. About 83,000 compounds went through this panel and 20% of them were active in at least one assay; those are over-represented in the sample as a whole.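 A percent growth of 40 corresponds to 60% growth inhibition; 0 means no net growth; -100 means all cells died. Active threshold: below 10.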 A number with no mark means an inactive call. The source made the active and inactive calls.

For seven compounds, growth results are on record in PubChem BioAssay (NCI).

Regarding `O=[N+]([O-])c1ccc(OCc2ccc(S(=O)(=O)F)c(Cl)c2)c(Cl)c1`, the growth is 68.2% in [1]; 87.5% in assay [2]; 97.8% in assay [3]; 105% in assay [4]; 99% in assay [5]; 102% in assay [6]. For the same compound, the growth in [7] was 107%; in [8], 100%; in [9], 112%; in [10] it was 95.4%; in [11], 102%; in assay [12] it was 97%. Besides, the growth was 91.6% in [13]; 113% in [14]; 98.8% in assay [15]; 92.8% in assay [16]; 90.1% in assay [17]; 105% in [18]. Besides, the growth in [19] is 113%.

`Cc1cc(C(C)(C)C)ccc1O`: the growth in [1] was 99.5%; in assay [2], 93.8%; in [3], 105%; in [4], 102%; in assay [5], 120%; in [6] it was 109%. In addition, the growth in assay [7] is 100%; in [8], 107%; in assay [9], 105%; in [10], 99.8%; in assay [11], 98.3%; in assay [12], 103%. The growth in assay [13] was 109%; in assay [14], 111%; in [15], 108%; in [16], 101%; in assay [17], 95.6%; in [19], 103%.

On to `CC[C@H](C)[C@H](NC(=O)[C@H]1CCCCN1C)C(=O)N(C)[C@H](CCc1nc(C(=O)N[C@@H](Cc2ccccc2)C[C@H](C)C(=O)O)cs1)C(C)C`, for which the growth in [1] is 20.4%; in assay [2], 18.6%; in assay [3], 25.2%; in [4], 15.8%; in assay [5], 46.8%; in assay [6], 43.8%. Also, the growth in assay [7] was 12.3%; in [8], 41.5%; in [9] it was -4.67% (active); in assay [10], 27.7%; in assay [11] it was 73.3%; in assay [12], 52.6%. The growth in [13] is -3.33% (active); in assay [14], -38.1% (active); in [15], 27.6%; in assay [16], 14.2%; in assay [17], 2.59% (active); in [18] it was 21.5%. Also, the growth in assay [19] was 9.24% (active).

On to `C[C@]12CC[C@H]3[C@@H](C[C@@H]4SC(Nc5cccc(F)c5)=N[C@@]45CC(=O)CC[C@]35C)[C@@H]1CCC2=O`, for which the growth in [1] is -3.78% (active); in assay [2], -11.9% (active); in assay [3], -22.3% (active); in assay [4], 39.6%; in [5] it was 65.5%; in [6] it was 59.2%. For the same compound, the growth in assay [7] is -18.4% (active); in [8] it was 60%; in assay [9] it was -5.24% (active); in assay [10], 35.4%; in assay [11] it was 55.4%; in assay [12], -0.755% (active). For the same compound, the growth is -8.61% (active) in [13]; 35.9% in [14]; 4.62% (active) in assay [15]; 4.46% (active) in assay [16]; -68.8% (active) in assay [17]; 75.5% in assay [18]. Besides, the growth in assay [19] is 38.7%.

Turning to `Cc1ccc(N2CCN(CCC#N)CC2)cc1`, the growth in [1] was 105%; in assay [2], 99.3%; in assay [3], 96.7%; in [4], 97.3%; in assay [5], 92.5%; in assay [6] it was 110%. Further, the growth is 93.4% in assay [7]; 95.5% in assay [8]; 106% in assay [9]; 135% in [10]; 98.8% in assay [11]; 90.9% in assay [12]. In addition, the growth was 79% in assay [13]; 101% in assay [14]; 90.3% in assay [15]; 73.8% in [16]; 95.7% in [17]; 88% in assay [18]. Besides, the growth in assay [19] was 90%.

Consider `C[C@]12C[C@H](c3ccoc3)OC(=O)[C@H]1CC[C@@]1(C)[C@@H]2[C@H]2C=C[C@]1(O)C(=O)O2`, for which the growth in assay [1] is 96%; in assay [2], 100%; in assay [3], 95.4%; in assay [4] it was 95.3%; in assay [5] it was 104%; in assay [6] it was 93.7%. Further, the growth in assay [7] was 95.7%; in assay [8], 96%; in assay [9] it was 102%; in assay [10] it was 107%; in [11], 106%; in assay [12], 103%. Further, the growth in assay [13] is 86.5%; in [14] it was 98.1%; in assay [15] it was 109%; in [16] it was 92.7%; in [17], 76.6%; in assay [18], 103%. Further, the growth in assay [19] is 104%.

For the compound `COc1ccc(CN)cc1OC`, the growth in [1] is 112% and 95.2%; in assay [2], 104%; in [3], 112% and 105%; in assay [4], 109% and 102%; in [5], 110% and 94.9%; in assay [6], 125% and 104%. Also, the growth was 113% and 105% in assay [7]; 110% and 101% in assay [8]; 109% and 107% in assay [9]; 110% and 101% in assay [10]; 106% and 103% in assay [11]; 113% and 97.4% in assay [12]. For the same compound, the growth is 113% and 102% in [13]; 109% in [14]; 111% and 99.5% in [15]; 103% and 95.5% in [16]; 97.8% and 102% in [17]; 91% and 106% in [18]. Besides, the growth in [19] was 120% and 106%.
